In PubChem BioAssay (Tox21):
Several values for one entry are separate records, joined by “and”; a condition that tells them apart may be missing. Identical values can stand only once. Results filed as inconclusive are left out. More than one record can exist for a structure, and the calls need not agree. Activity calls are given as the source filed them. Unless noted, the call rests on the fitted dose curve; in most records, active means well fitted curve in the direction sought with a large enough effect in the repeat runs; inconclusive means weak or mixed curves; inactive means no such curve, though single readings can be large; an effect the other way counts as inactive or inconclusive.

What was measured:
[1] = qHTS assay to identify small molecule agonists of the hypoxia (HIF-1) signaling pathway - cell viability counter screen (AID 1224844; calls by dose curve; further: nearly all actives have a fitted effect of over 50% in size; further: potency means the concentration at half of the fitted maximal effect)
In short: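 Tox21 10K compounds were added to HRE-bla ME-180 cells (0.5% dialyzed FBS) and incubated 17 hrs at 37C; ATP-based CellTiter-Glo luminescence then reported cell viability in the same wells.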

[2] = qHTS assay to identify small molecule agonists of H2AX (AID 1224845; active means well fitted activation curve with a large enough effect in the signal ratio in the repeat runs, not every such curve was filed as active; the % refers to the signal ratio; further: potency means the concentration at half of the fitted maximal effect)
In short: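 Wild-type CHO-K1 cells plated overnight, then exposed 3 hr at 37C to compounds at 15 concentrations (0.76% DMSO). Lysed, then HTRF anti-pH2AX(S139)-cryptate/anti-H2AX-d2 detection after 24 hr at room temperature; emissions 665 and 620 nm.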

[3] = qHTS assay to identify small molecule agonists of H2AX - cell viability counter screen (AID 1224847; calls by dose curve; further: nearly all actives have a fitted effect of over 30% in size; further: potency means the concentration at half of the fitted maximal effect)
In short: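 We seed wild-type CHO-K1 cells overnight, treat them for 3 hr at 37C with compounds in 15-concentration series, and quantify remaining viability by CellTiter-Glo luminescence.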

[4] = qHTS assay to identify small molecule antagonists of the estrogen related receptor (ERR) signaling pathway from Tox21 library (AID 1224848); further: nearly all actives have a fitted effect of over 50% in size; further: potency means the concentration at half of the fitted maximal effect
In short: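 Cells: ERR line, 2,000/well; 6 h preincubation 37 C/5% CO2. Cpd in DMSO via pin tool; 18 h, 37 C. ONE-Glo, 30 min RT, luminescence.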

[5] = qHTS assay to identify small molecule agonists of the estrogen related receptor (ERR) signaling pathway from Tox21 library (AID 1224849; calls by dose curve; further: nearly all actives have a fitted effect of over 15% in size); conditions: ERR reporter cell line, ONE-Glo luciferase, 18 h
In short: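 Agonist signal is luciferase luminescence from an ERR reporter cell line treated 18 h at 37 C with DMSO-dissolved compounds, read 30 min after ONE-Glo addition at room temperature.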

[6] = qHTS RealTime-Glo MT Cell Viability Assay in HepG2 cells - 24 hour (AID 1224867); further: nearly all actives have a fitted effect of over 50% in size; further: potency means the concentration at half of the fitted maximal effect
In short: (§1)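 Cells + NanoLuc/prosubstrate dispensed (600 cells/well) → 5 h at 37 C/5% CO2 → compounds in DMSO transferred → 40 h incubation at 37 C, luminescence read at 0, 8, 16, 24, 32, 40 h.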

[7] = qHTS RealTime-Glo MT Cell Viability Assay in HEK293 cells - 32 hour (AID 1224868); further: nearly all actives have a fitted effect of over 50% in size; further: potency means the concentration at half of the fitted maximal effect
In short: (§2)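 Tox21 10K qHTS, HEK293, 600 cells/well, RealTime-Glo reagent co-dispensed with cells; 5 h preincubation, compound by pintool, 37 C, luminescence at 0–40 h.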

[8] = A CellTox Green Cytotoxicity Assay to monitor cytotoxicity in HEK293 cells - 0 hour (AID 1224869); further: nearly all actives have a fitted effect of over 50% in size
In short: (§3)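 Cytotoxicity was tracked continuously in HEK293 cells by a DNA-binding dye excluded from viable cells. Compounds were transferred in DMSO 5 h after seeding; fluorescence was recorded at intervals up to 40 h.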

[9] = qHTS RealTime-Glo MT Cell Viability Assay in HepG2 cells - 40 hour (AID 1224870); further: nearly all actives have a fitted effect of over 50% in size; further: potency means the concentration at half of the fitted maximal effect
In short: (§4)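 HepG2 cells mixed with RealTime-Glo MT reagents (NanoLuc plus cell-permeant prosubstrate) were seeded at 600 cells/well, incubated 5 h at 37 C/5% CO2, then pinned with compounds in DMSO; nonlytic luminescence tracked viability during 40 h treatment.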

[10] = A CellTox Green Cytotoxicity Assay to monitor cytotoxicity in HEK293 cells - 40 hour (AID 1224871); further: nearly all actives have a fitted effect of over 45% in size; further: potency means the concentration at half of the fitted maximal effect
In short: as §3

[11] = qHTS RealTime-Glo MT Cell Viability Assay in HEK293 cells - 16 hour (AID 1224872); further: nearly all actives have a fitted effect of over 50% in size; further: potency means the concentration at half of the fitted maximal effect
In short: as §2

[12] = qHTS RealTime-Glo MT Cell Viability Assay in HepG2 cells - 8 hour (AID 1224873); further: nearly all actives have a fitted effect of over 55% in size; further: potency means the concentration at half of the fitted maximal effect
In short: as §4

[13] = qHTS RealTime-Glo MT Cell Viability Assay in HEK293 cells - 40 hour (AID 1224874); conditions: RealTime-Glo luminescence; max response: stronger effect = lower value; further: nearly all actives have a fitted effect of over 50% in size; further: potency means the concentration at half of the fitted maximal effect
In short: (§5)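 Nonlytic bioluminescent viability monitoring. HEK293 at 600 cells/well with reagent; 5 h settle; compound transfer by pintool; plates held at 37 C and read at set time points.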

[14] = A CellTox Green Cytotoxicity Assay to monitor cytotoxicity in HEK293 cells - 24 hour (AID 1224875); further: nearly all actives have a fitted effect of over 45% in size; further: potency means the concentration at half of the fitted maximal effect
In short: as §3

[15] = A CellTox Green Cytotoxicity Assay to monitor cytotoxicity in HepG2 cells - 16 hour (AID 1224876); further: nearly all actives have a fitted effect of over 45% in size; further: potency means the concentration at half of the fitted maximal effect
In short: (§6)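 Real-time, homogeneous cytotoxicity readout: dead-cell DNA staining by CellTox Green in HepG2 monolayers, fluorescence measured at timed intervals up to 40 h of continuous compound exposure.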

[16] = qHTS RealTime-Glo MT Cell Viability Assay in HepG2 cells - 32 hour (AID 1224877); further: nearly all actives have a fitted effect of over 55% in size; further: potency means the concentration at half of the fitted maximal effect
In short: as §1

[17] = A CellTox Green Cytotoxicity Assay to monitor cytotoxicity in HepG2 cells - 24 hour (AID 1224878); further: nearly all actives have a fitted effect of over 45% in size; further: potency means the concentration at half of the fitted maximal effect
In short: as §6

[18] = A CellTox Green Cytotoxicity Assay to monitor cytotoxicity in HepG2 cells - 40 hour (AID 1224879); further: nearly all actives have a fitted effect of over 40% in size; further: potency means the concentration at half of the fitted maximal effect
In short: as §6

[19] = qHTS RealTime-Glo MT Cell Viability Assay in HEK293 cells - 0 hour (AID 1224880)
In short: as §5

[20] = qHTS assay to identify small molecule agonists of the hypoxia (HIF-1) signaling pathway (AID 1224846; active means well fitted activation curve with a large enough effect in the signal ratio in the repeat runs, not every such curve was filed as active; the % refers to the signal ratio)
In short: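 Steps: seed ME-180 HRE-bla cells (2,000/well, 0.5% dialyzed FBS); incubate 5 hrs at 37C; pin-transfer compounds or DMSO; incubate 17 hrs; add LiveBLAzer B/G substrate CCF4-AM; measure reporter activation by FRET.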
On the % scale 0 is the no-effect control and ±100 the full control effect.

C[CH2][Hg][S]c1ccccc1C(=O)O
inactive: activity change, positive = activation ([5]; at 42.5 µM (top of the series)) -75.4% | activity change, positive = activation ([5]; at 92.4 µM (top of the series)) -77.1% | Potency [8] | outcome [19]
inactive and 16.8 µM (active): Potency [4]
active: Potency [1] 616 nM and 1.9 µM | Potency [2] 4.01 µM | Potency [3] 17.9 µM and 24.7 µM | Potency [6] 2.19 µM and 2.13 µM | Potency [7] 977 nM and 1.07 µM | Potency [9] 2.19 µM and 2.39 µM | Potency [10] 6.92 µM and 4.77 µM | Potency [11] 1.23 µM and 2.13 µM | Potency [12] 3.47 µM and 2.13 µM | Potency [13] 871 nM and 952 nM | Potency [14] 7.76 µM and 5.35 µM | Potency [15] 3.89 µM and 2.39 µM | Potency [16] 2.19 µM and 2.13 µM | Potency [17] 5.49 µM and 2.39 µM | Potency [18] 1.95 µM and 2.13 µM

Clc1ccc2ccccc2c1
active: Potency [14] 50.5 µM
inactive: Potency [1] | Potency [2] | outcome [20] | Potency [3] | Potency [6] | Potency [8] | Potency [9] | Potency [12] | Potency [15] | Potency [16] | Potency [17] | outcome [19]

CCOC(=O)C1OC1(C)c1ccccc1 (centres undefined)
inactive: Potency [1] | Potency [2] | outcome [20] | Potency [6] | Potency [7] | Potency [8] | Potency [9] | Potency [10] | Potency [11] | Potency [12] | max response [13] 0.105% and 2.55% | Potency [14] | Potency [15] | Potency [16] | Potency [17] | outcome [19]

O=C([O-])c1ccccn1.O=C([O-])c1ccccn1.O=C([O-])c1ccccn1.[Cr+3]
inactive: Potency [1] | Potency [2] | outcome [20] | Potency [6] | Potency [8] | Potency [9] | Potency [10] | Potency [11] | Potency [12] | max response [13] 2.2% | Potency [15] | Potency [16] | Potency [17] | Potency [18] | outcome [19]

CC(=O)OC(c1ccccc1)C(Cl)(Cl)Cl (centres undefined)
inactive: Potency [1] | Potency [2] | outcome [20] | Potency [6] | Potency [7] | Potency [8] | Potency [9] | Potency [11] | Potency [12] | max response [13] -15.9% | Potency [16] | outcome [19]
active: Potency [10] 19.5 µM | Potency [14] 19.5 µM | Potency [15] 21.9 µM | Potency [17] 21.9 µM | Potency [18] 21.9 µM

CCCC[P+](CC)(CCCC)CCCC (tested in a mixture with another compound)
inactive: Potency [1] | Potency [2] | outcome [20] | Potency [3] | Potency [6] | Potency [8] | Potency [9] | Potency [10] | Potency [12] | Potency [15] | Potency [16] | Potency [17] | outcome [19]

c1ccc2c(c1)-c1cccc3cccc-2c13
inactive: Potency [1] | Potency [2] | outcome [20] | Potency [6] | Potency [8] | Potency [9] | Potency [11] | Potency [12] | max response [13] -7% and -12.1% | Potency [14] | Potency [15] | Potency [16] | Potency [17] | outcome [19]
inactive and 43.6 µM (active): Potency [10]

CC(C)OC(=O)Cc1ccccc1
inactive: Potency [1] | Potency [2] | outcome [20] | Potency [6] | Potency [7] | Potency [8] | Potency [9] | Potency [10] | Potency [11] | Potency [12] | max response [13] 5.49% | Potency [15] | Potency [16] | Potency [17] | Potency [18] | outcome [19]

O=C(O)C(Cl)(Cl)Br
inactive: Potency [1] | Potency [2] | outcome [20] | Potency [6] | Potency [7] | Potency [8] | Potency [9] | Potency [10] | Potency [11] | Potency [12] | max response [13] 0.585% | Potency [15] | Potency [16] | Potency [17] | Potency [18] | outcome [19]

C[C@]12CC[C@H]3[C@@H](CCC4=CC(=O)CC[C@@H]43)[C@@H]1CC[C@@H]2OC(=O)CCc1ccccc1
inactive: Potency [1] | Potency [2] | outcome [20] | Potency [4] | activity change, positive = activation ([5]; at 42.5 µM (top of the series)) 10.2% | Potency [6] | Potency [7] | Potency [8] | Potency [9] | Potency [11] | Potency [12] | max response [13] 0.945% | Potency [15] | Potency [16] | Potency [17] | outcome [19]

Nc1cc(Cl)cc(C(=O)O)c1Cl
inactive: Potency [1] | Potency [2] | outcome [20] | Potency [4] | activity change, positive = activation ([5]; at 92.4 µM (top of the series)) 4.39% and 3.97% | Potency [6] | Potency [8] | Potency [9] | Potency [10] | Potency [11] | Potency [12] | max response [13] 1.89% and 6.4% | Potency [15] | Potency [16] | Potency [17] | Potency [18] | outcome [19]

CCOP(=O)(O)C(N)=O
inactive: Potency [1] | Potency [2] | outcome [20] | Potency [6] | Potency [7] | Potency [8] | Potency [9] | Potency [10] | Potency [11] | Potency [12] | max response [13] 20.4% | Potency [14] | Potency [15] | Potency [16] | Potency [17] | Potency [18] | outcome [19]

NP(N)(=O)NC(=O)c1ccc(F)cc1
inactive: Potency [1] | Potency [2] | outcome [20] | Potency [4] | activity change, positive = activation ([5]; at 42.5 µM (top of the series)) -0.0729% | Potency [6] | Potency [7] | Potency [8] | Potency [9] | Potency [10] | Potency [11] | Potency [12] | max response [13] 1.36% | Potency [15] | Potency [16] | Potency [17] | Potency [18] | outcome [19]

CCCN(CCC)c1c([N+](=O)[O-])cc(C(C)C)cc1[N+](=O)[O-]
inactive: Potency [1] | Potency [2] | outcome [20] | Potency [6] | Potency [7] | Potency [8] | Potency [9] | Potency [10] | Potency [11] | Potency [12] | max response [13] 9.58% | Potency [14] | Potency [15] | Potency [16] | Potency [17] | Potency [18] | outcome [19]

CC(C)(C)OOC(C)(C)CCC(C)(C)OOC(C)(C)C
inactive: Potency [1] | Potency [2] | outcome [20] | Potency [4] | activity change, positive = activation ([5]; at 92.4 µM (top of the series)) 2.37% | Potency [6] | Potency [7] | Potency [8] | Potency [9] | Potency [10] | Potency [11] | Potency [12] | max response [13] 9.43% | Potency [15] | Potency [16] | Potency [17] | Potency [18] | outcome [19]
